# Assay outcomes as filed in PubChem.
# Shiga inhibitor: A qHTS for Small Molecule Inhibitors of Shiga Toxin; Vero cells, Shiga toxin protein synthesis inhibition reporter; inhibition, % at 38.7 µM; 290,000 compounds, 9.2% hits; AID 2315, 2010; in the data active = inhibition mostly above about 28%, no sharp cut-off; inactive = mostly below about 43%; note: 0% is about no effect
# Tb PYK inh: qHTS of Trypanosoma Brucei Inhibitors; pyruvate kinase (Trypanosoma brucei), Q57TT1; TbPYK enzyme, Kinase-Glo Plus ATP luminescence, 45 min; Potency, µM (highest dose often 76.8 µM), for the others: at the highest dose activity, negative = inhibition, hits mostly inhibitors; 410,000 compounds, 0.12% hits; note: potency is the fitted concentration of half-maximal effect; % is set by controls: 0 for no effect and ±100 for the full control effect; nearly all actives have a fitted effect of over 50% in size
#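 TbPYK + substrate in 50 mM TEA pH 7.2, 100 mM KCl, 10 mM MgCl2, 0.05% BSA, 0.01% Tween-20; cpd pinned; ADP 130 uM final; 45 min RT; Kinase-Glo Plus 10 min; luminescence endpoint.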
# Sm TGR block: qHTS Assay for the Inhibitors of Schistosoma Mansoni Peroxiredoxins | Schistosoma mansoni thioredoxin glutathione reductase (TGR), Q962Y6 | 360,000 compounds, 3% hits | purified TGR, DTNB reduction, TNB absorbance 405 nm | Potency, µM (highest dose often 114 µM), for inactives: at the highest dose activity change, negative = inhibition, actives largely listed as inhibitors | AID 485364, 2010; note: potency is the fitted concentration of half-maximal effect; % is set by controls: 0 for no effect and ±100 for the full control effect; nearly all actives have a fitted effect of over 60% in size
#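 TGR 20 nM + NADPH 100 uM (dispensed conc.), cpd preinc 15 min RT; start with NADPH (500 uM addition) then DTNB (15 mM addition). Kinetic TNB absorbance, 405 nm filter. Four-parameter Hill fit across titration.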
# CHX counter: Cycloheximide Counterscreen for Small Molecule Inhibitors of Shiga Toxin; 300,000 compounds, 12% hits; max response, %; cell reporter, cycloheximide protein synthesis inhibition counterscreen; AID 2314, 2010; in the data active = max response mostly above about 13%, no sharp cut-off; inactive = mostly below about 14%; note: read at 38.3 µM for the half of the compounds with a filed dose; 0% is about no effect
# Giardia FBPA inh: qHTS Assay for Inhibitors of Fructose-1,6-bisphosphate Aldolase from Giardia Lamblia; A8B2U2; purified Giardia FBPA; Potency, µM (top dose mostly 59.6 µM), for inactives: at the top dose activity, negative = inhibition, usual class: inhibitors; 290,000 compounds, 0.71% hits; note: potency is the fitted concentration of half-maximal effect; % is set by controls: 0 for no effect and ±100 for the full control effect; nearly all actives have a fitted effect of over 55% in size
#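 Giardia FBPA (40 nM reagent) was preincubated 10 min at RT with compound (up to 57.5 uM final), then substrate plus GAPDH/TPI/NAD/arsenate coupling system with diaphorase/resazurin was added; resorufin fluorescence (525/598 nm) was read after 20 min.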
# LmPK inh: qHTS Assay for Inhibitors of Leishmania Mexicana Pyruvate Kinase (LmPK). Q27686. purified LmPK, Kinase-Glo ATP luminescence, 1 h. Potency, µM (highest dose often 57.5 µM), for the others: at the highest dose activity change, negative = inhibition, usual class: inhibitors. 290,000 compounds, 0.37% hits; note: potency is the fitted concentration of half-maximal effect; % is set by controls: 0 for no effect and ±100 for the full control effect
# Target sequence (Q27686 whole entry, looked up): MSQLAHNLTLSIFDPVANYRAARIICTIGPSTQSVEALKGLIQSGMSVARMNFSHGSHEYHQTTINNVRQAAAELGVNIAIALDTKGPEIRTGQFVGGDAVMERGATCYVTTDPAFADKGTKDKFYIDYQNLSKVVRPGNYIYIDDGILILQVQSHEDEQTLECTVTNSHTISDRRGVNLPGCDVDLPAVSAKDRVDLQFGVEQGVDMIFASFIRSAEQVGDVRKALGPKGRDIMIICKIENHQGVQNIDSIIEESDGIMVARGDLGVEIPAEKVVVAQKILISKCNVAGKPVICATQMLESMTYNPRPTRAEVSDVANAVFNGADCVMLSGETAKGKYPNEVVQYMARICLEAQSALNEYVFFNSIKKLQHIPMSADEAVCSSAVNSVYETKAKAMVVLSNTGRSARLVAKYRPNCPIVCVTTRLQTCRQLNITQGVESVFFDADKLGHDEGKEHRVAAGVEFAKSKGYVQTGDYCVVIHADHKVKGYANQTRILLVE
#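 In 50 mM imidazole pH 7.2 with 7 mM MgCl2, LmPK (0.1 nM) turned over PEP (0.5 mM) and ADP (0.1 mM) for 1 h at room temperature. Luciferase read-out of ATP.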
# LmPK inh confirm: Confirmation Assay for Inhibitors of Leishmania Mexicana Pyruvate Kinase (LmPK); shares compounds with LmPK inh; purified LmPK, Kinase-Glo ATP luminescence, 1 h; Potency, µM (highest dose often 57.5 µM), for the others: at the highest dose activity change, negative = inhibition, usual class: inhibitors; 150 compounds, 40% hits;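 active = compounds giving a full or partial concentration-response curve, as inhibitors or activators; inconclusive = weak, top-dose-only or unclear curve responses; inactive = no response at any tested dose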
# The depositor's hits bear a star; ? = inconclusive; . = no result given; [ ] = another dose, or the depositor's remark. The full list was thinned out, with hits kept by preference. Unless noted, calls come from the whole dose curve; as a rule, active = well fitted curve in the direction sought with a large enough effect; inconclusive = small, poorly fitted or top-dose-only effect, or another doubt; inactive = no such curve, though single readings can be large; an effect the other way counts as inactive or inconclusive.
SMILES,Shiga inhibitor,Tb PYK inh,Sm TGR block,CHX counter,Giardia FBPA inh,LmPK inh,LmPK inh confirm
Cc1cnccc1CN(C)Cc1cn(C)nc1-c1ccc(Oc2ccccc2)cc1,-29,-5%,-27%[57.1 µM],-1,-10%,-2%,-9%
CC[n+]1c(C)sc2sc3ccccc3c21,11,.,-24%,1,?,2.8µM*,4.6µM*
Cc1ccc(S(=O)(=O)/N=C2/C=C(Sc3ncn[nH]3)C(=O)c3ccccc32)c(C)c1,16,.,0.63µM*,19*,1.6µM*,7.9µM*,?
CCCCn1c(N)c(N(CCOC)C(=O)CC2CCCCC2)c(=O)[nH]c1=O,.,8%,.,.,.,.,.
CC1CCN(C(=O)c2ccc(S(=O)(=O)Cc3ccccc3F)c([N+](=O)[O-])c2)CC1,-13,2%,-25%,-5,3%,2%,.
CCOc1ccc(N2C(=O)CN=C2Nc2ccccc2Cl)cc1,-14,-4%,11%,-6,.,3%,2%
Cc1cnccc1CN(C)Cc1cn(C)nc1-c1cccc(Cl)c1,-9,-9%,?,-3,0%,8%,0%
CSc1ncc(CN2CCCC(C(=O)c3cccc(Cl)c3)C2)cn1 (stereo not drawn),-2,0%,11%,-3,1%,2%,.
CN(Cc1cn(C)nc1-c1cccc(Cl)c1)CC1CCCCO1 (stereo not drawn),-19,-3%,-2%,-2,1%,8%,-2%
CCCCCCn1cc(CN2CC(N3CCSCC3)CS2(=O)=O)nn1 (stereo not drawn),.,1%,.,.,.,.,.
Cc1ccc(C(O)C(=O)c2ccco2)cc1 (stereo not drawn),.,0%,-23%,.,.,.,.
CCOc1ccc(/C=N/NC(=O)COc2ccccc2-c2ccccc2)cc1,-25,2%,-26%,1,0%,4%,1%
Cc1occc1C(=O)N/N=C/c1ccc2c(c1)OCO2,67*,?,1%,26*,-7%,4.5µM*,16µM*
Oc1ccc(C23CC4CC(CC(C4)C2)C3)cc1O,4,?,1.8µM*,4,-6%,0.28µM*,-13%
Cc1ccc(C(=O)O/N=C(\N)c2ccccc2)c(Cl)c1,16,?,-3%,36*,-5%,4.5µM*,18µM*
COc1ccc(CCNC(=O)Cn2nc(C)n3c(cc4cc(F)ccc43)c2=O)cc1OC,.,4%,4%,.,.,.,.
CCN1/C(=C/c2ccc3cccc(C)c3[n+]2CC)Sc2ccccc21,10,-5%,26%,-2,7%,-14%,-12%
CCOc1ccc(OCC(=O)Nc2nccs2)cc1,-2,22µM*,.,13,0%,10µM*,13µM*
Cn1c(SCC(=O)NCc2ccco2)nnc1C1CC1,.,2%,.,.,.,.,.
N#Cc1nc(Nc2ccccc2)nc(NC2CCCC2)n1,.,.,.,.,-11%,.,.
O=C(c1ccc2c(c1)N(Cc1ccc(F)cc1)C(=O)c1ccccc1S2(=O)=O)N1CCC(Cc2ccccc2)CC1,.,3%,10%,.,.,.,.
c1ccc2c(c1)c1c(c3ccccc32)CN2CCCC2C1 (stereo not drawn),.,-1%,.,.,.,.,.
Cc1ccc(Cn2nnc3c(=O)[nH]c(C4CCCN(C(=O)Nc5ccc(F)cc5F)C4)nc32)cc1 (stereo not drawn),-12,0%,-4%,-4,-3%,9%,7%
CCCCN(C(=O)CSc1nnnn1C)C1CCS(=O)(=O)C1 (stereo not drawn),.,-3%,10%,.,.,.,.
O=C(CCCc1ccccc1)Nc1cccnc1Cl,74,-9%,.,10,4%,-1%,.
Cn1nc(-c2ccccc2)cc1NC(=O)CCCC(=O)O,4,2%,17%,1,6%,0%,.
